Consider 14 compounds from PubChem BioAssay.

Unmarked numbers belong to inactive results. The source made the active and inactive calls.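 Rule for the calls, unless noted: active = mean inhibition over 43.08%, the solvent-only control mean plus 3 SD; inactive = the rest.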

The target of test [1] is Nuclear receptor coactivator 3 (Homo sapiens) (UniProt Q9Y6Q9). Briefly: NCOA3 GAL4-fusion reporter inhibition – cell-based, luminescence, quadruplicate, confirmation (AID 588792).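 Note: 0% = DMSO treated cells and 100% = gossypol at 36 µM.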 Particulars: HEK293 GAL4-SRC3 luciferase reporter, at 3.6 µM, stronger effect = higher value.
Sequence of Nuclear receptor coactivator 3 (Homo sapiens) (Q9Y6Q9 whole entry, looked up, the tested form may be a part): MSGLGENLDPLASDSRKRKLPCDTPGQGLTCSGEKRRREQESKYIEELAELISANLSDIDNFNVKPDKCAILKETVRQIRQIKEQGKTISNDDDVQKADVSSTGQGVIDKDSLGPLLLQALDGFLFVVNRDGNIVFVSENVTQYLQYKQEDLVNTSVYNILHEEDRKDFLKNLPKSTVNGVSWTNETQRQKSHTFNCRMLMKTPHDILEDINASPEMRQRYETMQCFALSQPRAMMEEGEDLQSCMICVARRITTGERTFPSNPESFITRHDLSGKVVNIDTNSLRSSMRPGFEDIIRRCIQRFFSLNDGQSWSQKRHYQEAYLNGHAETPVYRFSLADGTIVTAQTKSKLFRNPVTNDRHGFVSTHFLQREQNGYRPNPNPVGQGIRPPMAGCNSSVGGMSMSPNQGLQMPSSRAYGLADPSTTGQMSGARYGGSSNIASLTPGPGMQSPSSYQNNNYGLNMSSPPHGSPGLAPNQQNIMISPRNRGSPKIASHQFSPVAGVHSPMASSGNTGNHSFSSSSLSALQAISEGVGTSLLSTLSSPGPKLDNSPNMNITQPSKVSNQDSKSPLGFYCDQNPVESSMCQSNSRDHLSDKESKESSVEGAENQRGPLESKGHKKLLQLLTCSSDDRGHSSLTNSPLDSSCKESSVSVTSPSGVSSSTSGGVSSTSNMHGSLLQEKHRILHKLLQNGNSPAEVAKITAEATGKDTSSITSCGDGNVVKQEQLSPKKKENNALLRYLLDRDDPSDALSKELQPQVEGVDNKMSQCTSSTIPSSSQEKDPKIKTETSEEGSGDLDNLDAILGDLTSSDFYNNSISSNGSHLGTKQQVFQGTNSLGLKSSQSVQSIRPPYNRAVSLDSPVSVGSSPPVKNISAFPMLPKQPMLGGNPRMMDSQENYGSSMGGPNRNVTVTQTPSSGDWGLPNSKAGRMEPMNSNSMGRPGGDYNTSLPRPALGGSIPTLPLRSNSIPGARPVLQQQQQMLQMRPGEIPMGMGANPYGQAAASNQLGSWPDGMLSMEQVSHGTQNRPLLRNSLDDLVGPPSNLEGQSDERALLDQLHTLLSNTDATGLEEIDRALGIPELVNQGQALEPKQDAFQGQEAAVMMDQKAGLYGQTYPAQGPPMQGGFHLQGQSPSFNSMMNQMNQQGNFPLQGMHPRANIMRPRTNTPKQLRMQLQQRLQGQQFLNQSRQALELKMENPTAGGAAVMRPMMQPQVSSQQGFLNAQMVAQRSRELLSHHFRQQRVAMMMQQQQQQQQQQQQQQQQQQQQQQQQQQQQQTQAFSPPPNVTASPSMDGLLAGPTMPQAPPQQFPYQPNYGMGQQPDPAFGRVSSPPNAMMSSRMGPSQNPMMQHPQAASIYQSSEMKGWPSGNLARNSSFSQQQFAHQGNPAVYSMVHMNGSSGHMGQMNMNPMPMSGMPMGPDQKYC
The subject of test [2] is transactivating tegument protein VP16 (Human herpesvirus 1), Gal4-VP16 luciferase reporter. Briefly: repression of VP16-driven luciferase reporter – cell-based, luminescence, high throughput, counter-screen for SRC3 inhibitor project (AID 588794; in the data active = inhibition above about 30%). The settings on record: mammalian cells, at 3.6 µM, stronger effect = higher value.

For the compound `O=C(COc1ccc(Cl)cc1)Nc1ccc(C(=O)NCc2cccnc2)cc1`, the inhibition was 55.6% (active) in test [1] and -24.6% in test [2].

Consider `O=C(Nc1ccc(Oc2cccnc2)nc1)c1ccc(C(F)(F)F)cc1`, for which the inhibition in test [1] is 17.2%; in test [2] it was 37.1% (active).

Take `COc1cccc(-c2csc3ncnc(Sc4nnnn4C)c23)c1`: the inhibition in test [1] is 5.54%; in test [2], 21.9%.

As to `CCCCNC(=O)c1onc(CSc2cc(C)cc(C)c2)c1C(=O)NCCCC`, the inhibition in test [1] was 7.83%; in test [2] it was 4.86%.

Turning to `COc1ccc(NC(=O)c2cc(C3CC3)nc3c2cnn3C(C)C)cc1OC`, the figures for the inhibition in test [1] and in test [2] were -12.8% and -3.62%, respectively.

For `CCOC(=O)N1CCC2(CC1)C(C#N)=C(N)Oc1n[nH]c(CSc3ccc(C)cc3)c12`, the inhibition in test [1] is 2.57%; in test [2], -6.53%.

In the case of `CCOC(=O)c1c(NC(=S)N2CCN(C)CC2)sc2c1CCN(C(=O)OCC)C2`, the values for the inhibition in test [1] and in test [2] were 35.5% and 40.1% (active), respectively.

For `CCOc1ccc(/C=C/C(O)=C2/C(=O)NC3(C)CC2c2ccccc2O3)cc1OC` (stereo not drawn), the inhibition in test [1] was 25.5%; in test [2], 39% (active).

As to `CC#CC[N+](C)(C)CCCCCCCCCC`, the inhibition was 4.4% in test [1] and 16.9% in test [2].

Turning to `CC1Cc2cc(-c3csc(NC(=O)Cc4ccccc4)n3)ccc2N1S(C)(=O)=O` (stereo not drawn), the inhibition in test [1] is 23.8%; in test [2], 24.3%.

On to `COc1ccc(C(=O)/C=C/c2cc(OC)c(O)c(OC)c2)c(F)c1`, for which the inhibition in test [1] is 26.6%; in test [2], 17.7%.

In the case of `CCCCC(=O)NC(c1ccco1)c1cc(Cl)c2cccnc2c1O` (stereo not drawn), the inhibition in test [1] was 16.4%; in test [2], 10.6%.

For the compound `O=C(Nc1cccc2ccccc12)OC1C=CS(=O)(=O)C1` (stereo not drawn), the inhibition was 25.6% in test [1] and 15.6% in test [2].

Consider `CC(=O)Nc1cccc(C(=O)/C=C/c2ccc(F)cc2)c1`, for which the inhibition in test [1] is 1.7%; in test [2], 2.15%.

The inhibition is the relative decrease from the control value, in per cent.
